From PubChem BioAssay (EPA / NIEHS)
Records with an inconclusive call do not appear. Calls of active or inactive are those of the source. The calls were made as follows: active = hit-call score of the fitted dose curve at least 0.9, where 1 is the maximum; inconclusive = response in the unintended direction; inactive = score below 0.9.

Legend:
[1] = Tanguay_ZF_120hpf_EYE_legacy: (Legacy) Oregon State University Tanguay Lab 120 Hour Post-fertilization zebrafish Assay for Eye Malformation (AID 2283636);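 also: binary presence or absence of eye malformation scored by brightfield in 120 hpf larvae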
Outline: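 Dechorionated wild-type Tropical 5D zebrafish embryos were exposed statically from 6 hpf, one per well, to 120 hpf at 28C in sealed, foil-covered plates with 0.64% DMSO. Eye malformation was scored present/absent by brightfield microscopy against DMSO controls.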

[2] = Tanguay_ZF_120hpf_JAW_legacy: (Legacy) Oregon State University Tanguay Lab 120 Hour Post-fertilization zebrafish Assay for Jaw Malformation (AID 2283638);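 as to AC50: active means more embryos with jaw malformation than DMSO controls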
Outline: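 Wild-type 5D embryos, chorion removed at 4 hpf, dosed singly from 6 hpf; 28C static, sealed, foil-covered, to 120 hpf. Endpoint: jaw defect yes/no (brightfield); mortality excludes scoring.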

[3] = Tanguay_ZF_120hpf_OTIC_legacy: (Legacy) Oregon State University Tanguay Lab 120 Hour Post-fertilization zebrafish Assay for Otic Vesicle Malformation (AID 2283639)
Outline: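 Otic vesicle malformation is read as a yes/no morphology call at 120 hpf. Exposure is static at 28C with 0.64% (vol/vol) DMSO; embryos that die are excluded from non-mortality endpoints.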

[4] = Tanguay_ZF_120hpf_SOMI_legacy: (Legacy) Oregon State University Tanguay Lab 120 Hour Post-fertilization zebrafish Assay for Somite Malformation (AID 2283647)
Outline: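 Somitogenesis defects are recorded as binary calls in whole larvae at 120 hpf after continuous static chemical exposure starting at 6 hpf in dechorionated 5D embryos. DMSO serves as negative control and baseline.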

[5] = Tanguay_ZF_120hpf_CFIN_legacy: (Legacy) Oregon State University Tanguay Lab 120 Hour Post-fertilization zebrafish Assay for Caudal Fin Malformation (AID 2283649)
Outline: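 Single dechorionated 5D wild-type embryos are dosed at 6 hpf (final DMSO 0.64%) and held statically at 28C. Caudal fin malformation is recorded as present or absent at 120 hpf under brightfield, excluding dead embryos.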

[6] = Tanguay_ZF_120hpf_PIG_legacy: (Legacy) Oregon State University Tanguay Lab 120 Hour Post-fertilization zebrafish Assay for Pigmentation Malformation (AID 2283650)
Outline: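 Tropical 5D wild-type zebrafish embryos, dechorionated with pronase at 4 hpf, were exposed singly from 6 hpf to 120 hpf statically at 28C in sealed, dark plates with 0.64% DMSO; pigmentation scored present/absent by brightfield microscopy, fitted against DMSO.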

[7] = Tanguay_ZF_120hpf_CIRC_legacy: (Legacy) Oregon State University Tanguay Lab 120 Hour Post-fertilization zebrafish Assay for Circulatory Malformation (AID 2283651)
Outline: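 Using wild-type Tropical 5D zebrafish, we exposed dechorionated embryos from 6 to 120 hpf in embryo medium with 0.64% DMSO. Circulatory defects were scored as present or absent; 5uM trimethyltin chloride served as positive control.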

[8] = Tanguay_ZF_120hpf_SWIM_legacy: (Legacy) Oregon State University Tanguay Lab 120 Hour Post-fertilization zebrafish Assay for Swim Bladder Malformation (AID 2283654);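 also: swim bladder malformation in each larva scored yes or no under brightfield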
Outline: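 Dechorionated Tropical 5D wild-type embryos, placed singly from 6 hpf, were statically exposed at 28C to 120 hpf with 0.64% DMSO final; swim bladder malformation was scored present/absent by brightfield microscopy, gain of signal relative to DMSO controls.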

[9] = Tanguay_ZF_120hpf_TRUN_legacy: (Legacy) Oregon State University Tanguay Lab 120 Hour Post-fertilization zebrafish Assay for Truncated Body (AID 2283655)
Outline: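 Single dechorionated zebrafish embryos received test chemical from 6 hpf in 0.64% DMSO, kept at 28C. At 120 hpf, brightfield inspection noted any truncated body.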

[10] = Tanguay_ZF_120hpf_NC_legacy: (Legacy) Oregon State University Tanguay Lab 120 Hour Post-fertilization zebrafish Assay for Notochord and Tail Malformation (AID 2283656)
Outline: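 Dechorionated 5D zebrafish, 1/well from 6 hpf; static exposure to 120 hpf, 28C, sealed, dark; final DMSO 0.64% v/v. NC scored binary (present/absent); dead embryos not scored. Fit vs DMSO baseline, gain direction.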

[11] = Tanguay_ZF_120hpf_SNOU_legacy: (Legacy) Oregon State University Tanguay Lab 120 Hour Post-fertilization zebrafish Assay for Snout Malformation (AID 2283637)
Outline: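 Tropical 5D wild-type zebrafish embryos, dechorionated with pronase at 4 hpf, were exposed singly from 6 hpf to 120 hpf statically at 28C in 0.64% DMSO. Snout malformation was scored present/absent by brightfield microscopy, fitted against DMSO.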

[12] = Tanguay_ZF_120hpf_BRAI_legacy: (Legacy) Oregon State University Tanguay Lab 120 Hour Post-fertilization zebrafish Assay for Brain Malformation (AID 2283641)
Outline: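 Static exposure of staged wild-type embryos until 120 hpf, kept at 28C with light excluded and final DMSO of 0.64% (vol/vol). Presence or absence of brain malformation was noted under brightfield; mortality precluded scoring.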

[13] = tested on: Thyroperoxidase (TPO), gene 54314; experiment: CCTE_Simmons_AUR_rTPO: CCTE's Amplex UltraRed Assay for Thyroperoxidase (TPO) Inhibition, Simmons Lab (AID 2283662);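 also: potency for loss of signal meaning inhibition of peroxidase activity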
Outline: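 Rat thyroid microsomal TPO + 25 uM AUR in 200 mM K phosphate; cpd 5 nM–87.5 uM [final], 8 conc, 0.5% DMSO; 300 uM H2O2 starts rxn; 37C dark 30 min; endpoint FI 544/590 nm; n=3.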

[14] = CCTE_Simmons_CellTiterGLO_HEK293T: Viability Assessment in CCTE's Assays for Thyroperoxidase (TPO) Inhibition, Simmons Lab (AID 2283665);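 as to AC50: cells exposed to compound for 24 h before readout; actives reduce ATP signal below DMSO vehicle meaning cytotoxicity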
Outline: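 Cytotoxicity counter-screen: human HEK293T cells in low-serum (1% FBS) medium receive test chemical, 5 nM to 87.5 uM final, for 24 h; ATP is quantified by luciferase luminescence.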

[15] = Tanguay_ZF_120hpf_PFIN_legacy: (Legacy) Oregon State University Tanguay Lab 120 Hour Post-fertilization zebrafish Assay for Pectoral Fin Malformation (AID 2283648);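 also: each larva judged yes or no for fin defect by brightfield with dead larvae skipped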
Outline: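 Tropical 5D wild-type embryos, dechorionated with pronase at 4 hpf, were placed singly in wells at 6 hpf and statically exposed until 120 hpf at 28C, sealed and dark, with 0.64% (vol/vol) final DMSO; pectoral fin malformation scored present/absent.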

[16] = Tanguay_ZF_120hpf_PE_legacy: (Legacy) Oregon State University Tanguay Lab 120 Hour Post-fertilization zebrafish Assay for Pericardial Edema (AID 2283640)
Outline: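 Zebrafish larvae are exposed from early development to 120 hpf at 28C, with 0.64% DMSO final. Each surviving larva receives a yes/no pericardial edema call by brightfield imaging, analysed relative to the DMSO baseline.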

Measured: AC50

Cc1cc(F)ccc1-c1cc(N2CC[C@@H](O)[C@H]2CO)ncc1N(C)C(=O)C(C)(C)c1cc(C(F)(F)F)cc(C(F)(F)F)c1
not listed: [11] | [12] | [13] | [14] | [15] | [16]
inactive: all other assays above

O=C(O)c1ccccc1C(=O)OCc1ccccc1
inactive: [11] | [3] | [12] | [5] | [6] | [7] | [8] | [10]

O=C1O[C@H]([C@@H](O)CO)C(O)=C1O
active: [13] 43.8 µM
not listed: [2] | [3] | [8] | [15] | [16]
inactive: all other assays above

CC(C)(c1cc(Br)c(O)c(Br)c1)c1cc(Br)c(O)c(Br)c1
active: [13] 18.5 µM | [14] 14.7 µM
not listed: [4] | [8] | [15] | [16]
inactive: all other assays above

CC1(C)NC(=O)N(c2ccc([N+](=O)[O-])c(C(F)(F)F)c2)C1=O
not listed: [11] | [13] | [14] | [16]
inactive: all other assays above

CN(C)c1ccc(C(=C2C=CC(=[N+](C)C)C=C2)c2ccc(N(C)C)cc2)cc1
active: [13] 15.9 µM | [14] 0.955 µM
inactive: [5] | [6] | [7] | [8] | [9]

Cc1cccc2ccccc12
not listed: [11] | [13] | [14]
inactive: all other assays above

c1ccc2ccccc2c1
not listed: [1] | [13] | [14] | [15] | [16]
inactive: all other assays above

OC12N=C(c3ccccc3)SC1Cc1cc(Cl)ccc12 (stereo unspecified)
inactive: [3] | [12] | [7] | [8]
active: [1] 11.1 µM | [11] 15.1 µM | [2] 45.3 µM | [4] 117 µM | [5] 48.1 µM | [6] 44.5 µM | [9] 48.2 µM | [13] 13 µM | [14] 29.7 µM

O=C(Nc1ccc(Cl)cc1)Nc1ccc(Cl)c(Cl)c1
active: [13] 18.9 µM | [14] 1.73 µM
not listed: [1] | [15] | [16]
inactive: all other assays above

O=C(OCCCCCCOC(=O)c1ccccc1)c1ccccc1
inactive: [2] | [4] | [5] | [7] | [9] | [10]
